The whole screen tested about 68,000 compounds, of which about 2,700 (4%) showed an effect of 50% or more. This is one part of a sample in which strong results are shown more often than they occur.
Each compound was assayed on Plasmodium berghei (assay: Screen against P. berghei liver stage (PbLuc), transformed with Luciferase, at 2uM). Conditions: tested at 2 uM.
Format: functional, HepG2

Going from CC(=O)N1CCN(C(=O)c2ccc3ccn(C)c3c2)CC1 to O=C(c1cc(-n2cnnn2)ccc1Cl)N1CCN(c2ccccc2)CC1, the INHIBITION rises from -58.53% to 8.92%.

Going from O=S(=O)(Cc1cccc(Cl)c1)CC(O)Cn1cccn1 (stereo not given) to CN(CCn1ccnc1-c1ccccn1)S(C)(=O)=O, the INHIBITION rises from -17.17% to 35.52%.

Compared with CN1[C@@H]2CC[C@H]1CN(C(=O)c1ccc(-c3ccccc3)[nH]1)CC2, O=C(Cn1cccc2cc(-c3ccc(F)cc3)nc1-2)N1CCC(O)CC1 is higher in INHIBITION: 21.95% for the first, 92.28% for the second.

Compared with Cn1cc(-n2cc3nc(N4CCOCC4)[nH]cc-3c2=O)cn1, CCn1cc(-n2cc3nc(N4CCOCC4)[nH]cc-3c2=O)cn1 is higher in INHIBITION: 13.95% for the first, 37.89% for the second.

Going from CC(C)n1cc(-n2cc3nc(N4CCOCC4)[nH]cc-3c2=O)cn1 to COc1ccc(-c2cc3cccn(CC(=O)N4CCOCC4)c-3n2)cc1, the INHIBITION falls from 53.22% to -16.87%.

Compared with Cc1cnc2c(c1NCc1ccc(F)cc1)c(=O)n(C)c(=O)n2C, CCOc1ccccc1Nc1nc2c(C)nn(C)c2c(=O)n1C is lower in INHIBITION: -5.61% for the first, -51.9% for the second.

First: CCCc1nnc(NCc2ccc(OC)c(C#N)c2)o1
Second: COc1ccc(CNc2nnc(CC(C)(C)C)o2)cc1C#N
The INHIBITION of the first is lower: 48.21% for the first, 55.36% for the second.

Going from CC(C)(C)Cc1nnc(NCc2cccc(C#N)c2)o1 to CC(C)n1cnnc1CN(C)Cc1ccoc1, the INHIBITION rises from 31.51% to 33.78%.

First: O=C(CCN1CCc2ccccc21)N1C[C@@H](O)[C@H](N2CCCC2)C1
Second: O=C(CN1CCC(c2ccccc2)CC1)NCc1cc2n(n1)CCNC2
The INHIBITION of the first is higher: 15.72% for the first, 5.21% for the second.

First: O=C1C[C@H]2[C@@H](CCN2C(=O)Cc2cccs2)N1Cc1ccncc1
Second: O=C1C[C@H]2[C@@H](CCN2C(=O)Cc2cccs2)N1Cc1cccnc1
The INHIBITION of the first is lower: 17.77% for the first, 55.7% for the second.

First: O=C(Cc1cccs1)N1CC[C@H]2[C@H]1CCN2Cc1cccnc1
Second: O=C1C[C@H]2[C@@H](CCN2C(=O)Cc2ccsc2)N1Cc1cccnc1
The INHIBITION of the first is lower: 7.33% for the first, 52.91% for the second.

Going from O=C1C[C@H]2[C@@H](CCN2C(=O)Cc2ccccc2)N1Cc1cccnc1 to O=C1C[C@H]2[C@@H](CCN2C(=O)c2cscn2)N1Cc1cccnc1, the INHIBITION falls from 30.4% to -12.98%.

First: CN(Cc1nnc2n1CCC2)C(=O)c1ccc2c(c1)CCO2
Second: O=C(CN1CCOc2ccccc2C1)NCc1cc2n(n1)CCNC2
The INHIBITION of the first is higher: 29.42% for the first, 5.75% for the second.

Going from CC(C)OCCNC1(c2ccc(Cl)cc2)CCOCC1 to COCCNC1(c2ccc(Cl)cc2)CCOCC1, the INHIBITION rises from -17.01% to 60.9%.

First: CCOCCNC1(c2ccc(Cl)cc2)CCOCC1
Second: CN1CCOC(CNC(=O)COc2ccc(F)cc2F)C1 (stereo not given)
The INHIBITION of the first is higher: 32.26% for the first, -7.88% for the second.

Going from CC(c1nc(C(C)(C)C)no1)S(=O)(=O)CC(=O)N1CCCC1 (stereo not given) to Cc1nc2c(c(NC(C)C)n1)CCN(C(=O)CCO)CC2, the INHIBITION falls from -3.22% to -13.61%.

First: Cn1c(C2CCCN2C(=O)c2cn(CCN)nn2)nc2ccccc21 (stereo not given)
Second: c1ccc2cc(OCCN3CCn4c(nnc4C4CC4)C3)ccc2c1
The INHIBITION of the first is lower: -6.44% for the first, 18.31% for the second.

Compared with O=C(CN1CC(c2ccccc2)CC1=O)NCc1cc2n(n1)CCNC2 (stereo not given), O=C(NCc1cccnc1)[C@@H]1CC[C@@H]2[C@@H](CCN2c2ncccn2)O1 is lower in INHIBITION: 66.18% for the first, 25.5% for the second.

Compared with Cc1nc2c(c(NC(C)C)n1)CCN(C1CCOCC1)CC2, CC(C)Nc1nc2c(c(NC3CC3)n1)CCN(C1CCOCC1)CC2 is lower in INHIBITION: 53.44% for the first, 4.95% for the second.

Going from Cc1cnc(NC(=O)NC(CCO)c2cccs2)s1 (stereo not given) to CC(CCc1ccco1)NC(=O)Nc1cc(C(F)(F)F)c[nH]c1=O (stereo not given), the INHIBITION rises from -11.51% to 57.95%.

Going from Cn1nc(COc2cncnc2)c2c1CCN(Cc1ccco1)C2 to c1csc(CN2Cc3nccn3CC(Cn3cncn3)C2)c1 (stereo not given), the INHIBITION rises from 8.36% to 54.62%.

Compared with O=C(COCc1ccco1)Nc1cc(C(F)(F)F)c[nH]c1=O, O=C(CCc1ccco1)Nc1cc(C(F)(F)F)c[nH]c1=O is lower in INHIBITION: 66.2% for the first, 19.35% for the second.

First: O=C(NCc1ccoc1)Nc1cc(C(F)(F)F)c[nH]c1=O
Second: O=C(NCCc1ccco1)Nc1cc(C(F)(F)F)c[nH]c1=O
The INHIBITION of the first is lower: -7.02% for the first, -6.16% for the second.

Compared with Cc1noc(CCCC(=O)Nc2cc(C(F)(F)F)c[nH]c2=O)n1, CCCc1noc(CCC(=O)Nc2cc(C(F)(F)F)c[nH]c2=O)n1 is higher in INHIBITION: -30.49% for the first, 43.44% for the second.

First: Cn1nccc1C(=O)Nc1cc(C(F)(F)F)c[nH]c1=O
Second: O=C(Nc1cc(C(F)(F)F)c[nH]c1=O)c1ccco1
The INHIBITION of the first is lower: -27.71% for the first, 56.67% for the second.

First: CN(Cc1ccco1)C(=O)Nc1cc(C(F)(F)F)c[nH]c1=O
Second: CCN(Cc1ccco1)C(=O)Nc1cc(C(F)(F)F)c[nH]c1=O
The INHIBITION of the first is lower: 19.35% for the first, 28.65% for the second.

Compared with CC(C)c1noc(CCC(=O)Nc2cc(C(F)(F)F)c[nH]c2=O)n1, Cc1ccccc1C(C)NC(=O)Cc1c(C)nc2cc(=O)[nH]n2c1C (stereo not given) is lower in INHIBITION: 64.9% for the first, -18.39% for the second.

Going from Cc1nc(C(C)C)sc1C(=O)N(C)Cc1cnn(C)c1 to CCn1cc(-c2cc(-c3cc(CN(C)C)cs3)nc(N)c2C#N)c(C)n1, the INHIBITION rises from -35.11% to 42.48%.

Going from Cc1cc(NC(=O)NCC(C)N2CCOCC2)n(C)n1 (stereo not given) to Cc1cccc(CN2CCOC3(CCCN(CC(=O)N(C)C)C3)C2)n1 (stereo not given), the INHIBITION falls from 25.53% to -25.4%.

First: CC(=O)N1CCOC(c2cncc(CCC(=O)N(C)C)n2)C1 (stereo not given)
Second: Cn1cc(CN2CC[C@@H](NS(C)(=O)=O)[C@@H]2Cc2cccnc2)cn1
The INHIBITION of the first is higher: -26.69% for the first, -28.13% for the second.

Going from CN(CCCNc1cc(N2CCCC2CO)ncn1)S(C)(=O)=O (stereo not given) to CN(C)CCN(C)C(=O)Cn1cccc2cc(-c3ccc(F)cc3)nc1-2, the INHIBITION rises from 22.75% to 31.81%.

First: c1cc(CN2Cc3nccn3CC(Cn3cncn3)C2)ccn1 (stereo not given)
Second: c1csc(CN2Cc3nccn3CC(Cn3cncn3)C2)n1 (stereo not given)
The INHIBITION of the first is higher: -6.68% for the first, -43.55% for the second.

CC(C)NC(=O)N1CCN(CC2CC2)CC2(CNC(=O)C2)C1 (stereo not given) showed an INHIBITION of 13.38%.
